Experimental data taken from PubChem BioAssay AID1063 (University of Pittsburgh Molecular Library Screening Center, 2008).
The whole screen tested about 200,000 compounds, of which about 18,000 (9%) were called active. Only a selection was taken, and actives are over-represented in it overall. A number with no mark means an inactive call. No stated cut-off is given here; in the data, active means inhibition above about 50%; inactive means the rest.

test: antileishmanial activity against promastigotes – primary screen (AID 1063); settings: Leishmania major promastigotes, resazurin fluorescence viability; at 10 µM; hits give high values;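 further: promastigotes grown with compound for 44 hours at 28 °C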

Compound | inhibition
COc1ccc(-c2cn3ccsc3n2)cc1 | 0.76%
Cc1ccc(Nc2nc(-c3sc(NC(=O)c4ccccc4)nc3C)cs2)cc1 | 15.7%
Cc1onc(-c2ccccc2Cl)c1C(=O)NCCn1ccc2ccccc21 | 5.91%
CCCCn1c(=S)[nH]c2ccccc2c1=O | -2.23%
CCc1cccc2c(=O)c(C(=O)NCCCOC)c[nH]c12 | -1.23%
Cc1ccccc1NC(=O)CN1C(=O)N/C(=C\c2cccn2-c2cccc(C(=O)O)c2)C1=O | -4.64%
CN(C(=O)COc1ncnc2c1cnn2-c1ccccc1)C1CCCCC1 | 0.81%
Cc1ccc(/C=N/NC(=O)COc2ccccc2-c2ccccc2)cc1 | 4.74%
Cc1nnnn1/C(=C\c1ccccc1)C(=O)OCC(=O)N1CC2(C)CC1CC(C)(C)C2 (stereo not given) | 100% (active)
CCOC(=O)C1C(=O)C=C(c2ccc(OC)cc2)CC1c1ccco1 (stereo not given) | 0.83%
Cc1cccc(C(=O)NNC(=O)c2cccc([N+](=O)[O-])c2)c1 | 4.56%
Cc1cccc(NC(=S)N2CCC(O)CC2)c1C | -2.49%
CCOc1ccc(NC(=O)CC2C(=O)N(c3ccccc3)C(=O)N2CCOC)cc1 (stereo not given) | -1.57%
COc1ccc(NC(=O)C(=O)NCC(=O)Nc2cccc(C(F)(F)F)c2)cc1 | -4.66%
Cc1cccc(C2=N/C(=C/c3cccs3)C(=O)O2)c1 | 1.4%
CC(CNC(=O)c1ccc(N)cc1)NC(=O)c1ccc(N)cc1 (stereo not given) | -1.57%
c1ccc(-c2cc3c(NCC4COc5ccccc5O4)ncnc3s2)cc1 (stereo not given) | 98.8% (active)
CC(=O)C1C(c2ccc(Cl)cc2)c2c(n[nH]c2C)CC1(C)O (stereo not given) | -0.37%
O=C(Nc1ccc2nccnc2c1)c1ccco1 | -6.2%
COc1ccc(N2CCN(C(=O)COc3ccc4c(C)cc(=O)oc4c3)CC2)cc1 | 1.16%
O=C1CCCC2=C1C(c1ccccc1)n1c(s/c(=C/c3cccc(F)c3)c1=O)=N2 (stereo not given) | 60.3% (active)
CCC(=O)c1ccc(OCC(O)CN2C(=O)NC(C)(C)C2=O)cc1 (stereo not given) | -2.21%
CCOC(=O)CSc1ccccn1 | -7.49%
O=C1C2C3C=CC(C3)C2C(=O)N1c1ccc(-c2nc3ccccc3c(=O)o2)cc1 (stereo not given) | -7%
Cc1ccc(C(NC(=O)N2CCCC2)C(Cl)(Cl)Cl)cc1F (stereo not given) | -2.3%

Compound | inhibition
COc1cccc(N(C(=O)C2COc3ccccc3O2)C(C(=O)NC2CCCCC2)c2ccc(O)cc2)c1 (stereo not given) | 98.3% (active)
C=CCn1cc(C(=O)NCc2ccc(Cl)cc2)c(=O)c2cc(S(=O)(=O)N(CC)CC)ccc21 | 13.9%
CSCCC(Nc1ccc(S(=O)(=O)N2CCOCC2)cc1[N+](=O)[O-])C(=O)OCC(=O)N(C(C)C)C(C)C (stereo not given) | 6.07%
CC(C)CC(=O)N/C(N)=N/c1nc2ccccc2s1 | 95.3% (active)
O=C(Cc1ccccc1)NCc1ccc(F)cc1 | -4.83%
CCOc1ccc(NS(=O)(=O)c2cc(C)c(C)cc2C)cc1 | 5.1%
COc1ccc(CC(=O)NC(C)CCc2ccccc2)cc1 (stereo not given) | -3.88%
Cc1ccc(C2CC(c3cccc(NS(C)(=O)=O)c3)=NN2S(C)(=O)=O)cc1 (stereo not given) | 10.8%
Cc1ccc(C(=O)OCc2nc(N)nc(Nc3ccccc3C)n2)cc1 | 53.7% (active)
O=C(O)CC(SCC(=O)Nc1ccc(Br)cc1)C(=O)O (stereo not given) | -3.9%
O=C(Nc1ccccc1C(=O)N1CCOCC1)c1ccc(CSc2ccccc2)cc1 | 15.2%
Cc1ccccc1CC1(CO)CCCN(C(=O)c2cc(-c3ccccc3)no2)C1 (stereo not given) | -3.77%
O=C1COc2ccc(C(=O)COC(=O)c3cccnc3Cl)cc2N1 | 11%
CCOC(=O)c1ccc(N/C(=N/S(=O)(=O)c2ccccc2)c2ccccc2)cc1 | 61.3% (active)
Cc1ccc(S(=O)(=O)N2CCC(N3CCCCCC3)CC2)cc1 | 95.3% (active)
CCOc1cc(CNn2c(C)nnc2SCC(=O)NC(C)(C)C)ccc1OCC(=O)NC(C)(C)C | 0.56%
COc1cccc(-c2nn(-c3ccccc3)cc2/C=C(\C#N)C(=O)NCCCn2ccnc2)c1 | 100% (active)
CN(C)c1ccc(C(CC(=O)O)C(=O)O)cc1 (stereo not given) | -3.91%
COc1ccc(S(=O)(=O)N(C)C)cc1NC(=O)CSc1ncccn1 | 6.96%
CC(C)N1CCC(NC(=O)Nc2ccccc2)CC1 | -2.35%
COc1ccc(/C=N/n2c(C)cc(C)cc2=O)cc1 | -6.47%
Cc1ccc(-c2cc(C(=O)N/N=C/C=C/c3ccco3)c3ccccc3n2)cc1C | 55.7% (active)
Cc1nnc(CN(C)Cc2cn[nH]c2-c2ccc(-c3ccccc3)cc2)o1 | 26.1%
Cc1c(CN2CCC(CO)(CCOc3ccccc3)CC2)[nH]c2ccc(Cl)cc12 | 100% (active)
CCOc1cc(NS(=O)(=O)c2ccc(OC)cc2)c(OCC)cc1NC(C)=O | -2.08%
